Laboratory results taken from PubChem BioAssay (NCI).
The panel holds about 79,000 compounds, 15% with a hit somewhere; the sample as a whole holds those more often. Activity calls are given as the source filed them. Rule as the data show it: active = growth inhibition above about 70%; inactive = the rest.

Assays:
[1] = NCI Yeast Anticancer Drug Screen. Data for the wt1 strain (AID 149);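 also: 0% = growth of vehicle-treated wt1 cultures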; conditions: S. cerevisiae wt1 strain (SPY 50644) growth inhibition, stronger effect = higher value
Method in brief: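 wt1 strain grown with compound or vehicle; inhibition taken from the growth difference.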

[2] = NCI Yeast Anticancer Drug Screen. Data for the rad50EPP+ strain (AID 151);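 also: 0% = growth of vehicle-treated control cultures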; conditions: S. cerevisiae rad50 mutant strain, stronger effect = higher value
Method in brief: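 Compounds were applied to the rad50EPP+ yeast strain, which bears a defined DNA repair alteration, and growth inhibition was determined relative to vehicle-treated cultures.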

[3] = NCI Yeast Anticancer Drug Screen. Data for the mgt1 strain (AID 153); conditions: S. cerevisiae mgt1 mutant growth inhibition, stronger effect = higher value
Method in brief: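 Strain: mgt1 yeast, one of a set carrying defined DNA damage repair or cell cycle control alterations. Compound-treated growth compared with vehicle.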

[4] = NCI Yeast Anticancer Drug Screen. Data for the rad50 strain (AID 155);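 also: 0% = growth of vehicle-only cultures of the same strain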; conditions: S. cerevisiae rad50 strain growth inhibition, stronger effect = higher value
Method in brief: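 DNA repair mutant yeast, compound exposure, growth read-out; inhibition is taken relative to vehicle.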

[5] = NCI Yeast Anticancer Drug Screen. Data for the mec2-1 strain (AID 157); conditions: S. cerevisiae mec2-1 strain, stronger effect = higher value
Method in brief: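 Strain: mec2-1 (DNA repair/cell cycle alteration). Compound exposure, then growth measured; inhibition expressed relative to vehicle.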

[6] = NCI Yeast Anticancer Drug Screen. Data for the rad14 strain (AID 159);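 also: 0% = growth of vehicle-treated control cultures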; conditions: S. cerevisiae rad14 strain growth inhibition, stronger effect = higher value
Method in brief: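 DNA repair-defective yeast, compound-exposed; % growth inhibition derived by comparison with vehicle-treated controls.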

[7] = NCI Yeast Anticancer Drug Screen. Data for the CLN2oe strain (AID 163);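 also: 0% = growth of vehicle-only control cultures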; conditions: S. cerevisiae CLN2oe strain, stronger effect = higher value
Method in brief: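 Growth of a genetically modified yeast strain is measured after compound exposure and compared with cultures given vehicle alone.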

[8] = NCI Yeast Anticancer Drug Screen. Data for the cln2 rad14 strain (AID 165);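 also: 0% = growth equal to vehicle treated cultures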; conditions: S. cerevisiae cln2 rad14 strain, stronger effect = higher value
Method in brief: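 Compounds are applied to the cln2 rad14 yeast strain, and growth is then compared with that of vehicle-treated cultures to give inhibition.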

[9] = NCI Yeast Anticancer Drug Screen. Data for the bub3 strain (AID 167); conditions: S. cerevisiae bub3 mutant strain, stronger effect = higher value
Method in brief: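 In this screen, a yeast mutant lacking normal mitotic checkpoint function is challenged with compound. Relative growth versus vehicle gives the inhibition value.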

[10] = NCI Yeast Anticancer Drug Screen. Data for the mlh1 strain (AID 171);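 also: 0% = growth of vehicle-treated control cultures of the same strain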; conditions: S. cerevisiae mlh1 strain growth inhibition, stronger effect = higher value
Method in brief: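 Growth of the mutant yeast strain after compound exposure, expressed as inhibition relative to vehicle-only controls.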

[11] = NCI Yeast Anticancer Drug Screen. Data for the sgs1 strain (AID 173);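 also: 0% = growth of vehicle-only control cultures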; conditions: S. cerevisiae sgs1 mutant, stronger effect = higher value
Method in brief: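 Growth of a yeast strain bearing a defined genetic alteration is measured after compound treatment. Inhibition is expressed relative to vehicle-only controls.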

[12] = NCI Yeast Anticancer Drug Screen. Data for the mlh1 rad18 strain (AID 175); conditions: S. cerevisiae mlh1 rad18 strain growth inhibition, stronger effect = higher value
Method in brief: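 Read-out is yeast growth inhibition, calculated against vehicle-only controls. The compound was applied to a strain engineered with DNA damage repair alterations.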

[13] = NCI Yeast Anticancer Drug Screen. Data for the rad18 strain (AID 177); conditions: S. cerevisiae rad18 mutant growth inhibition, stronger effect = higher value
Method in brief: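 Growth of the mutant yeast strain after compound exposure, normalised to vehicle-only cultures.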

[14] = NCI Yeast Anticancer Drug Screen. Data for the sgs1 mgt1 strain (AID 161);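 also: 0% = growth of cultures given vehicle only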; conditions: S. cerevisiae sgs1 mgt1 strain, stronger effect = higher value
Method in brief: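 Inhibition of yeast growth, normalised to vehicle-treated controls, is reported for a strain bearing genetic alterations in DNA damage repair.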

[15] = NCI Yeast Anticancer Drug Screen. Data for the wt2 strain (AID 169);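 also: 0% = growth of vehicle-treated yeast cultures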; conditions: S. cerevisiae wt2 strain growth inhibition, stronger effect = higher value
Method in brief: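 This strain belongs to a panel of yeast strains with defined genetic alterations in DNA damage repair or cell cycle control. Compounds are applied, and growth inhibition is measured against vehicle-treated cultures.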

[16] = at 5.0 µM (retest, dose inferred, filed as 0.5)
[17] = at 50.0 µM (retest, dose inferred, filed as 5.0)

Measured: growth inhibition

CCOC(=O)C(NC(=O)c1ccccc1)[CH](c1ccccc1)[Sn]([c]1ccccc1)([c]1ccccc1)[c]1ccccc1 (stereo not drawn)
inactive: [1]; at 1.2 µM -81% | [1]; at 3.7 µM 0% | [1]; at 11.0 µM 0% | [1]; at 33.0 µM 11% | [2]; at 1.2 µM -2% | [2]; at 3.7 µM 2% | [2]; at 11.0 µM 3% | [2]; at 33.0 µM 3% | [2]; at 100.0 µM -6% | [3]; at 1.2 µM -1% | [3]; at 3.7 µM 2% | [3]; at 11.0 µM 2% | [3]; at 33.0 µM 17% | [4]; at 1.2 µM 0% | [4]; at 3.7 µM 3% | [4]; [16] -4% | [4]; at 11.0 µM 4% | [4]; at 33.0 µM 21% | [5]; at 1.2 µM 0% | [5]; at 3.7 µM 1% | [5]; [16] -3% | [5]; at 11.0 µM 1% | [5]; at 33.0 µM 17% | [5]; [17] 40% | [6]; at 1.2 µM 2% | [6]; at 3.7 µM 2% | [6]; at 11.0 µM 4% | [6]; at 33.0 µM 17% | [7]; at 1.2 µM -5% | [7]; at 3.7 µM -11% | [7]; at 11.0 µM -15% | [7]; at 33.0 µM -6% | [8]; [16] -7% | [8]; [17] 19% | [9]; at 1.2 µM -7% | [9]; at 3.7 µM -4% | [9]; [16] -11% | [9]; at 11.0 µM -6% | [9]; at 33.0 µM 10% | [9]; [17] 59% | [10]; at 1.2 µM 0% | [10]; at 3.7 µM 0% | [10]; at 11.0 µM 0% | [10]; at 33.0 µM 17% | [11]; at 1.2 µM 1% | [11]; at 3.7 µM 4% | [11]; at 11.0 µM 4% | [11]; at 33.0 µM 34% | [12]; [16] -5% | [13]; at 1.2 µM -1% | [13]; at 3.7 µM 5% | [13]; at 11.0 µM 0% | [13]; at 33.0 µM 45%
active: [1]; at 100.0 µM 93% | [3]; at 100.0 µM 95% | [4]; [17] 73% | [4]; at 50.0 µM 95.7% | [4]; at 100.0 µM 92% | [5]; at 50.0 µM 97.8% | [5]; at 100.0 µM 95% | [6]; at 100.0 µM 95% | [7]; at 100.0 µM 95% | [8]; at 50.0 µM 93.7% | [9]; at 50.0 µM 98.7% | [9]; at 100.0 µM 94% | [10]; at 100.0 µM 96% | [11]; at 100.0 µM 94% | [12]; [17] 79% | [12]; at 50.0 µM 98% | [13]; at 100.0 µM 94%

CC(O)CN1C(=O)c2cccc3cc([N+](=O)[O-])cc(c23)C1=O (stereo not drawn)
active: [4]; at 11.0 µM 75% | [4]; at 33.0 µM 88% | [4]; [17] 78% | [4]; at 100.0 µM 91% | [13]; at 100.0 µM 88%
inactive: [1]; at 1.2 µM -7% | [1]; at 3.7 µM 5% | [1]; at 11.0 µM 1% | [1]; at 33.0 µM -3% | [1]; at 100.0 µM 0% | [2]; at 1.2 µM 10% | [2]; at 3.7 µM 8% | [2]; at 11.0 µM 18% | [2]; at 33.0 µM 55% | [2]; at 100.0 µM 60% | [3]; at 1.2 µM -23% | [3]; at 3.7 µM 4% | [3]; at 11.0 µM 6% | [3]; at 33.0 µM 15% | [3]; at 100.0 µM 23% | [4]; at 1.2 µM -2% | [4]; at 3.7 µM 27% | [4]; [16] 56% | [4]; at 50.0 µM 50.9% | [5]; at 1.2 µM -17% | [5]; at 3.7 µM -11% | [5]; [16] -16% | [5]; at 11.0 µM 2% | [5]; at 33.0 µM 34% | [5]; [17] 65% | [5]; at 50.0 µM 67.4% | [5]; at 100.0 µM 42% | [6]; at 1.2 µM 2% | [6]; at 3.7 µM 12% | [6]; at 11.0 µM 14% | [6]; at 33.0 µM 19% | [6]; at 100.0 µM 21% | [14]; [16] -13% | [14]; [17] 15% | [14]; at 50.0 µM 58% | [7]; at 1.2 µM 20% | [7]; at 3.7 µM 0% | [7]; at 11.0 µM -2% | [7]; at 33.0 µM -5% | [7]; at 100.0 µM -5% | [8]; [16] 5% | [8]; [17] 33% | [8]; at 50.0 µM 13.4% | [9]; at 1.2 µM -8% | [9]; at 3.7 µM -6% | [9]; [16] 8% | [9]; at 11.0 µM -11% | [9]; at 33.0 µM -21% | [9]; [17] 32% | [9]; at 50.0 µM 39.4% | [9]; at 100.0 µM -30% | [15]; at 1.2 µM -27% | [15]; at 3.7 µM -18% | [15]; at 11.0 µM -13% | [15]; at 33.0 µM -12% | [15]; at 100.0 µM 2% | [11]; at 1.2 µM -6% | [11]; at 3.7 µM -15% | [11]; at 11.0 µM 6% | [11]; at 33.0 µM 15% | [11]; at 100.0 µM 30% | [13]; at 1.2 µM -11% | [13]; at 3.7 µM 2% | [13]; at 11.0 µM 9% | [13]; at 33.0 µM 67%

O=S(=O)(O)CC[S][Sn]([S]CCS(=O)(=O)O)([c]1ccccc1)[c]1ccccc1
active: [1]; at 11.0 µM 80% | [1]; at 33.0 µM 95% | [1]; at 100.0 µM 98% | [3]; at 11.0 µM 92% | [3]; at 33.0 µM 97% | [3]; at 100.0 µM 98% | [4]; at 11.0 µM 90% | [4]; at 33.0 µM 97% | [4]; [17] 97% | [4]; at 50.0 µM 88.5% | [4]; at 100.0 µM 97% | [5]; at 11.0 µM 81% | [5]; at 33.0 µM 97% | [5]; [17] 99% | [5]; at 50.0 µM 89.8% | [5]; at 100.0 µM 98% | [6]; at 11.0 µM 91% | [6]; at 33.0 µM 97% | [6]; at 100.0 µM 97% | [14]; [17] 95% | [14]; at 50.0 µM 91% | [8]; [17] 91% | [8]; at 50.0 µM 88.5% | [9]; at 11.0 µM 87% | [9]; at 33.0 µM 96% | [9]; [17] 96% | [9]; at 50.0 µM 87.8% | [9]; at 100.0 µM 97% | [15]; at 11.0 µM 89% | [15]; at 33.0 µM 98% | [15]; at 100.0 µM 97% | [10]; at 11.0 µM 89% | [10]; at 33.0 µM 95% | [10]; at 100.0 µM 96% | [11]; at 11.0 µM 88% | [11]; at 33.0 µM 96% | [11]; at 100.0 µM 97% | [12]; [17] 99% | [12]; at 50.0 µM 91.5% | [13]; at 11.0 µM 92% | [13]; at 33.0 µM 96% | [13]; at 100.0 µM 98%
inactive: [1]; at 1.2 µM -25% | [1]; at 3.7 µM 12% | [2]; at 1.2 µM -20% | [2]; at 3.7 µM -17% | [2]; at 11.0 µM -11% | [2]; at 33.0 µM -7% | [2]; at 100.0 µM -22% | [3]; at 1.2 µM -7% | [3]; at 3.7 µM 45% | [4]; at 1.2 µM -28% | [4]; at 3.7 µM 18% | [4]; [16] 22% | [5]; at 1.2 µM -21% | [5]; at 3.7 µM 11% | [5]; [16] 20% | [6]; at 1.2 µM -6% | [6]; at 3.7 µM 35% | [14]; [16] 3% | [8]; [16] 6% | [9]; at 1.2 µM -31% | [9]; at 3.7 µM 30% | [9]; [16] 46% | [15]; at 1.2 µM -34% | [15]; at 3.7 µM 8% | [10]; at 1.2 µM -35% | [10]; at 3.7 µM 11% | [11]; at 1.2 µM -12% | [11]; at 3.7 µM 32% | [12]; [16] 43% | [13]; at 1.2 µM -2% | [13]; at 3.7 µM 43%
